The values that follow come from PubChem BioAssay AID360 (National Center for Advancing Translational Sciences (NCATS), 2006).

Among all 48,000 compounds or so, about 550 (1.1%) were called active. About 4% were inconclusive and are not listed. No stated cut-off is given here; in the data, active means potency below about 15 µM; inconclusive means mostly about 16 µM to 33 µM; inactive means weaker than that. This excerpt belongs to a sample that is enriched for actives. A value given as a limit tells only on which side of the number the result lay.
Potency means the concentration at half of the fitted maximal effect.

Chain of Lysosomal acid glucosylceramidase (Homo sapiens) (P04062 whole entry, looked up): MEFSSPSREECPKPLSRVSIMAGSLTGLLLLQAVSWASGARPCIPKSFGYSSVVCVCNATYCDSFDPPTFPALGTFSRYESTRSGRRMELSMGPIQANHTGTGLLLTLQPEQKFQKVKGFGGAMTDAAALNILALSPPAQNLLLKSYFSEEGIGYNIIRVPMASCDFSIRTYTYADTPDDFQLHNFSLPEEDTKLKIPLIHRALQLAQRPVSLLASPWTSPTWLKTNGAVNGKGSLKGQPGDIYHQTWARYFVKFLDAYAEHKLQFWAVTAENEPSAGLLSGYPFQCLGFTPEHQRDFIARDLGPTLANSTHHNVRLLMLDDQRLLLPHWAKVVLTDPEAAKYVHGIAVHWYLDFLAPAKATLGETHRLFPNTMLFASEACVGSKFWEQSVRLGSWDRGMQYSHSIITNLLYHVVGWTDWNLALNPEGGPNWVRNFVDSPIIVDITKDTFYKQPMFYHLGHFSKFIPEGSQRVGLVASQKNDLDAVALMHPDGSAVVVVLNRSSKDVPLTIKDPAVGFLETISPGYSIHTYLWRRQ

The target in this assay is Lysosomal acid glucosylceramidase (Homo sapiens) (UniProt P04062). Description: Glucocerebrosidase.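 Further: the screen sought inhibitors.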 The settings on record: purified enzyme, resorufin glucoside fluorescence (screen aimed at inhibitors), 20 min. The source says:
NCGC Assay Overview: Beta-glucocerebrosidase catalyzes the hydrolysis of beta-glucocerebroside to glucose and ceramide. The inherited deficiency of beta-glucocerebrosidase results in Gaucher disease, which is characterized by a wide variety of symptoms including hepatosplenomegaly, anemia, thrombocytopenia, bony lesions and bone marrow infiltration with characteristic storage cells, known as Gaucher cells. There are also forms of the disorder affecting the central nervous system. Patients with the same genotypes can manifest with diverse clinical presentations and it is believed that improper folding and trafficking of beta-glucocerbrosidase may contribute to the phenotypes observed. Low molecular weight molecules, acting as chaperones, may potentially restore trafficking of misfolded beta-glucocerebrosidase from the endoplasmic reticulum to the lysosomes, thereby enhancing functional lysosomal beta-glucocerebrosidase activity. Using normal beta-glucocerebrosidase, an assay was developed to screen for small molecule inhibitors that could potentially act as molecular chaperones on the mutant forms [developed with NIH investigator Dr. Ellen Sidransky's laboratory]. Two pro-fluorescent substrates were chosen for two screens against a small molecule library. One beta-glucocerebrosidase assay used Resorufin beta-D-Glucopyranoside (Marker Gene Technology Inc.), generating a red fluorescent product. The second assay used Fluorescein di-beta-D-Glucopyranoside, generating a blue fluorescent product. […] The IC50 values of Conduritol B Epoxide, a known glucocerebrosidase inhibitor, were determined to be 87.5 uM and 117 uM, respectively. The use of two difference pro-fluorescent substrates in the screens helped to eliminate false positives. All compounds were screened in a titration series resulting in AC50s (e.g., IC50s or EC50s).
NCGC Assay Protocol Summary: Both enzyme and substrate were diluted in buffer composed of 50mM citric acid/KH2PO4, 10mM sodium taurocholate and 0.01% tween-20 at pH 5.9. The final concentration of the enzyme was 0.2 nM in both assays. The compound library was titrated in 7 to 15 concentrations for the primary screens with a final concentration ranging from 0.6 nM to 50 uM. This particular assay protocol is for the "red" substrate, and it was performed in 1536-well plate format as follows: Red fluorescence substrate assay: 2 uL enzyme 23 nL compound 1 uL substrate (final concentration of 30 uM) Incubate at room temperature (RT) for 20 minutes Read the plate in Viewlux plate reader (Ex=548(7) and Em=600(10)).
For the compound `CC(C)c1ccc(O)c(CN2CCN(c3ccccc3)CC2)c1`, the Potency was 10.2 µM (active). Then `Fc1ccc(N2CCN(Cc3ccc4c(c3)OCO4)CC2)cc1`, with > 76.9 µM (inactive); and `CC(=NCC1CCCO1)c1c(O)n(-c2ccccc2)c(=O)[nH]c1=O` (stereo not given), with > 76.9 µM (inactive).

As for `O=C(c1cc(-c2ccncc2)nc2ccccc12)N1CCC2(CC1)OCCO2`, the Potency was > 76.9 µM (inactive). As to `CC(=O)c1c(O)n(C2CCCCCC2)c(=O)[nH]c1=O`, the Potency is > 76.9 µM (inactive).
